The whole screen tested about 310,000 compounds, of which about 2,200 (0.71%) showed an effect of 50% or more. The effect is printed as a negative number. The list comes from a sample in which strong results are over-represented; it also holds similar structures and randomly drawn compounds.

The target of the assay is human ether-à-go-go-related gene (hERG) potassium channel (human, UniProt Q12809). The experiment in a line: primary screen, population patch clamp on CHO cells stably expressing hERG; higher = less effect of the substance.
Sequence of human ether-à-go-go-related gene (hERG) potassium channel (Q12809 whole entry, looked up): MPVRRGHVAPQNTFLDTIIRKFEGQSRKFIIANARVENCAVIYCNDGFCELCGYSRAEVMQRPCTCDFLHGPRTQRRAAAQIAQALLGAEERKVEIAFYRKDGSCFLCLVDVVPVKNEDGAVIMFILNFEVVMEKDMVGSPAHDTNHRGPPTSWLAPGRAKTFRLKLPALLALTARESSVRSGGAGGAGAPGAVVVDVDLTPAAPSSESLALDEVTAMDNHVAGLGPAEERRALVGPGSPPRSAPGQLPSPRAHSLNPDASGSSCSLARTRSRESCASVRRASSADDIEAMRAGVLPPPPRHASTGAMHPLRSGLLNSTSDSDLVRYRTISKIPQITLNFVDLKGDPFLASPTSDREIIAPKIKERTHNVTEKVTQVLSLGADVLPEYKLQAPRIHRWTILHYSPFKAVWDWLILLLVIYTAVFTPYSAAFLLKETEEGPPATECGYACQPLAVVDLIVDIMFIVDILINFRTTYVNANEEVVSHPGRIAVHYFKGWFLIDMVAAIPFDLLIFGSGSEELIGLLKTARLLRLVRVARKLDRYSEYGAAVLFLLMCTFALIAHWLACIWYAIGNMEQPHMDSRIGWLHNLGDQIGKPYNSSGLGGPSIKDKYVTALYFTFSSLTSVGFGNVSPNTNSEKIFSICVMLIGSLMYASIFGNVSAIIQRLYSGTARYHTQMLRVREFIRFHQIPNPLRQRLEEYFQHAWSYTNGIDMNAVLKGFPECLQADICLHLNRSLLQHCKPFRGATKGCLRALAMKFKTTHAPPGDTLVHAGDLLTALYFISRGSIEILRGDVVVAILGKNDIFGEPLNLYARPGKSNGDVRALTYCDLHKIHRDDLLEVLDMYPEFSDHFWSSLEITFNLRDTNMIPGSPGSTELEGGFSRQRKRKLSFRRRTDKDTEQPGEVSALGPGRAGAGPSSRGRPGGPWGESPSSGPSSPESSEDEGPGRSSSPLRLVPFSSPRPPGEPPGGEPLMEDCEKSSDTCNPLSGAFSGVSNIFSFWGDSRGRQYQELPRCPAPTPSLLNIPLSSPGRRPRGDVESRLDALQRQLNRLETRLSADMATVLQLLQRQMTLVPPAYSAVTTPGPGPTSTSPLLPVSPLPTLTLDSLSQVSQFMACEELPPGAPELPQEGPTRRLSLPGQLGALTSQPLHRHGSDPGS
On to `COc1ccc(S(=O)(=O)N2CCOCC2)cc1NC(=O)CCc1cc(OC)c(OC)c(OC)c1`, for which the “hERG current change (%, negative = inhibition) at 1uM” value is 2.32%.
With `CC1(c2nnc(-c3cccc(Cl)c3)o2)CC(c2cccc([N+](=O)[O-])c2)=NO1` (stereo not shown) the figure was 16.3%; with `Br.COC(=O)CN1C2=NCCCN2c2ccccc21`, -3.47%.
With `CCOC(=O)CNc1c(-c2ccccc2)nc2ccc(Cl)cn12` the figure was -27.6%; with `O=C(Nc1cccc(F)c1)Nc1ccccn1`, 16%; with `CCOC(=O)Cn1c2c(c(=N)c3c1CCC3)CCC2.Cl`, 10.2%.
Next, `CCCCOC(=O)C[N+](C)(C)CCOC1CC2CCC1(C)C2(C)C.[Br-]` (stereo not shown): -4.93%; `COCCn1c(SCC(=O)NC2(C#N)CCCCC2)nc2ccccc2c1=O`: -12.8%; `CCOC(=O)N1CCC(N2CCCC(C(=O)c3cccc(OC(C)C)c3)C2)CC1` (stereo not shown): -61.3%.
With `O=C(CN1CCN(S(=O)(=O)N2CCCCCC2)CC1)Nc1ccc(F)cc1`, the “hERG current change (%, negative = inhibition) at 1uM” value is listed as -75.1%.
Next, `Cc1ccc(-n2cc(CN3CCC(CO)(Cc4ccccc4)CC3)cn2)cc1`: -22%; `CC(C)/C(=N/Nc1ccccc1[N+](=O)[O-])c1ccccc1`: 22.6%; `CN(C)CCCNC(=O)/C(=C\C=C\c1ccccc1)NC(=O)c1ccc([N+](=O)[O-])cc1`: -42%.
Next, `Cc1ccc(C(=O)N/C(=C\c2ccco2)C(=O)NCCCn2ccnc2)cc1`: -64.1%; `S=C(c1ccc(-c2ccccc2)cc1)N1CCOCC1`: 7.87%; `COc1ccc(C(=O)N2CCN(C3CCN(Cc4ccccc4)CC3)CC2)cc1OC`: -14.5%.
With `COc1cc2c(cc1OC)CN(c1nc(CN3CCOCC3)nc3sc4c(c13)CCC(C)C4)CC2` (stereo not shown) the figure was 5.29%.
For `CSc1ccc(CN2CCC(CO)(CCOc3ccccc3)CC2)cc1`, the “hERG current change (%, negative = inhibition) at 1uM” value was -81.2%.
`Cc1ccc2c(c1)nnn2C1CCN(CC(=O)N2CCN(c3ccc(F)cc3)CC2)CC1`: the “hERG current change (%, negative = inhibition) at 1uM” value is recorded as -52.5%.
Next, `CC(C)(C)c1nc(NCC2CCCO2)c2nnn(Cc3ccccc3)c2n1` (stereo not shown): 13.9%.
As to `CCCC(C(=O)NC(C)(C)CC)N(CC1CCCO1)C(=O)CNS(=O)(=O)c1ccc(F)cc1` (stereo not shown), the “hERG current change (%, negative = inhibition) at 1uM” value is reported as -12.1%.
With `Nc1nc(CN2CCN(Cc3ccccc3)CC2)nc(Nc2ccc3c(c2)OCCO3)n1` the figure was -52.3%.
Next, `CCOC(=O)C1(CCOc2ccccc2)CCN(Cc2cccc(OCCO)c2)CC1`: -84.4%; `Cc1ccc(-n2c(C)cc(C(=O)CSc3nnc4ccccn34)c2C)cc1`: 0.977%.
In the case of `Cc1ccc2c(c1)nnn2C1CCN(CC(=O)Nc2ccc(F)cc2)CC1`, the “hERG current change (%, negative = inhibition) at 1uM” value is -20.7%.
Next, `ON1C2CCCCC2N(O)C1c1c(F)c(F)c(F)c(F)c1F` (stereo not shown): 17.7%; `COc1ccc(C[C@@H]2CN3C(=NC[C@@H]3Cc3ccc(O)cc3)N2C[C@H](C)NC(=O)CCC2CCCCC2)cc1`: -64.6%.
As for `CCn1cc(C(=O)NCCCN(CC(C)C)CC(C)C)c(=O)c2cc(S(=O)(=O)N(C)C3CCCCC3)ccc21`, the “hERG current change (%, negative = inhibition) at 1uM” value is given as -6.68%.
Take `O=C(CCc1ccccc1)Nc1ccc2ccccc2n1`: the “hERG current change (%, negative = inhibition) at 1uM” value stood at -2.39%.
With `CC(C)CN(C(=O)COC(=O)c1cnc(Cl)c(Cl)c1)c1c(N)n(Cc2ccccc2)c(=O)[nH]c1=O`, the “hERG current change (%, negative = inhibition) at 1uM” value came out at 8.68%.
Next, `O=C(CCCNC(=O)/C(=C/c1ccc(Br)cc1)NC(=O)c1ccccc1)OCc1ccccc1`: -2.58%.
With `CN(C(=O)c1ccc(S(=O)(=O)N2CCCCC2)cc1)C1CCS(=O)(=O)C1` (stereo not shown) the figure was -3.22%.
`CC(=O)c1cccc(CN2CCC(n3nccc3NC(=O)c3ccc4c(c3)OCO4)CC2)c1`: the “hERG current change (%, negative = inhibition) at 1uM” value is 6.25%.
With `CCOc1ccc(CN2CCN(Cc3cc4ccccc4o3)CC2CCO)cc1` (stereo not shown), the “hERG current change (%, negative = inhibition) at 1uM” value is recorded as -82%.
Next, `Cc1ccc(S(=O)(=O)N2CCN(c3ccnc4cc(Cl)ccc34)CC2)cc1C`: 21.6%.
Next, `COc1ccc(N(C(=O)/C=C/c2ccccc2)C2=CC3CCC(C2)N3C)cc1.Cl` (stereo not shown): -70.3%; `CC(C)C[C@H]1CN=C(Nc2ccccc2)N1CCC(C)c1ccccc1` (stereo partly shown): -8.04%; `CN(Cc1cccc(-n2cccn2)c1)Cc1cn(C)nc1-c1ccccc1F`: 16.7%.
With `CCc1cc(=O)oc2c(C)c(OCC(=O)NCCN3CCOCC3)ccc12` the figure was 12.8%; with `O=C(Nc1ccnn1C1CCN(CCCc2ccccc2)CC1)c1ccccc1Cl`, -87.3%; with `CCOC(=O)C1CCN(C(=O)CCS(=O)(=O)c2ccc3c(c2)n(C)c(=O)c(=O)n3C)CC1`, 10.2%.
With `CCC(=O)/C=C1/Sc2ccccc2N1CC`, the “hERG current change (%, negative = inhibition) at 1uM” value amounted to 10.1%.
As to `Cc1cc2cc3c(=O)[nH]c(=O)[nH]c3nc2cc1C`, the “hERG current change (%, negative = inhibition) at 1uM” value is listed as 12.1%.
Next, `CC(=O)N1CCN(c2ccccc2NC(=O)c2cc(Br)ccc2Cl)CC1`: -27%.
Next, `c1cncc(-c2nc3ccccn3c2Nc2ccc3c(c2)OCCO3)c1`: 4.02%.
Next, `CCCCON1C(=O)c2cccc3cccc(c23)C1=O`: 8.5%; `CC(NC(=O)Cc1cccs1)c1ccc2c(c1)OCO2` (stereo not shown): -4.41%.
Turning to `CCn1c(SCC(=O)N2CCCC2)nc2ccccc2c1=O`, the “hERG current change (%, negative = inhibition) at 1uM” value is -7.76%.
With `COCCN=C1Sc2nc3cc(C)c(C)cc3cc2CN1Cc1cccs1` the figure was 8.08%; with `CC(C)C(NC(=O)c1ccccc1)c1nnc(SCC(=O)Nc2nccs2)n1C` (stereo not shown), 15.7%; with `CC(CCc1ccc(O)cc1)NCCc1ccc(O)c(O)c1.Cl` (stereo not shown), 2.55%.
Next, `O=C(c1ccco1)N1CCN(CCOc2ccccc2)CC1`: 10.3%; `CC1CCC(C(C)C)C(OC(=O)Cn2c(COc3ccccc3)[n+](C)c3ccccc32)C1.[Cl-]` (stereo not shown): -54%.
As to `CN(CC(=O)Nc1ccccc1Cl)C(=O)COC(=O)/C=C/c1ccc(C(F)(F)F)cc1`, the “hERG current change (%, negative = inhibition) at 1uM” value stood at 16.2%.
In the case of `CC(=O)N1C[C@H](O)C[C@H]1C(=O)O`, the “hERG current change (%, negative = inhibition) at 1uM” value is given as -19%.
In the case of `Cc1ccccc1OCCC(=O)Nc1ccc(S(=O)(=O)N(C)C2CCN(C)CC2)cc1`, the “hERG current change (%, negative = inhibition) at 1uM” value was 20.4%.
`Clc1ccc(-c2csc(N3CCN(c4ccccc4)CC3)n2)cc1`: the “hERG current change (%, negative = inhibition) at 1uM” value is given as 6.51%.
With `CN1CCN(C(=O)CCC(=O)NCc2ccc(F)cc2)CC1` the figure was 9.84%.
